Screening results from PubChem.
HP1b chromo inh – HTS for Inhibitors of HP1-beta Chromodomain Interactions with Methylated Histone Tails. AlphaScreen HP1-beta / biotin-H3K9me3 peptide binding. Potency, µM (doses to about 114 µM), actives largely listed as inhibitors. AID 540317, 2011. Chromobox protein homolog 1 (Homo sapiens), P83916. actives 0.56% (n = 390,000); note: nearly all actives have a fitted effect of over 70% in size
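HP1-beta protein (50 nM final) preincubated 30 min at room temperature with biotinylated H3(1-18)K9me3 peptide (50 nM) in PBS pH 7.4, 0.01% Tween-20, then compound added for 30 min. AlphaScreen streptavidin donor/nickel chelate acceptor beads (10 ug/mL final), 30 min dark, luminescence read.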
L3MBTL1 inh – qHTS Assay for the Inhibitors of L3MBTL1; AlphaScreen L3MBTL1–H3K9me1 peptide binding; actives 0.66% (n = 230,000); Potency, µM (series often up to 57.1 µM), most hits filed as inhibitors; note: nearly all actives have a fitted effect of over 60% in size
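AlphaScreen assay: L3MBTL1 (50 nM final) was preincubated 30 min at room temperature with biotinylated H3(1-15)K9me1 peptide (75 nM final), then 30 min with library compounds; streptavidin donor and nickel chelate acceptor beads (10 ug/mL final) added, 30 min dark.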
Sfp PPTase inh – qHTS Assay for Inhibitors of Bacillus subtilis Sfp phosphopantetheinyl transferase (PPTase). 4'-phosphopantetheinyl transferase ffp (Bacillus subtilis), Q9F4F7. Biochemical Sfp PPTase activity, qHTS. Potency, µM, most hits filed as inhibitors. actives 3.5% (n = 310,000). AID 1490, 2009;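 note: the enzyme is Sfp with the accession as filed and its product quenches rhodamine fluorescence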
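Fluorescence-quenching assay with 15 nM Sfp, 5 uM rhodamine-CoA and 12.5 uM BHQ-2-labelled ybbR peptide in pH 7.6 Hepes/MgCl2 buffer. Enzyme was pre-incubated with compound for 15 min at room temperature. Rate was taken from the 30-min fluorescence change (525/598 nm).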
JMJD2A Tudor inh – qHTS Assay for Inhibitors of JMJD2A-Tudor Domain. Lysine-specific demethylase 4A (Homo sapiens), O75164. AlphaScreen JMJD2A-Tudor / H3K4me3 peptide binding. Potency, µM (doses to about 114 µM), actives largely listed as inhibitors. actives 4.4% (n = 390,000); note: nearly all actives have a fitted effect of over 50% in size
Target sequence (O75164 whole entry, looked up, the tested form may be a part): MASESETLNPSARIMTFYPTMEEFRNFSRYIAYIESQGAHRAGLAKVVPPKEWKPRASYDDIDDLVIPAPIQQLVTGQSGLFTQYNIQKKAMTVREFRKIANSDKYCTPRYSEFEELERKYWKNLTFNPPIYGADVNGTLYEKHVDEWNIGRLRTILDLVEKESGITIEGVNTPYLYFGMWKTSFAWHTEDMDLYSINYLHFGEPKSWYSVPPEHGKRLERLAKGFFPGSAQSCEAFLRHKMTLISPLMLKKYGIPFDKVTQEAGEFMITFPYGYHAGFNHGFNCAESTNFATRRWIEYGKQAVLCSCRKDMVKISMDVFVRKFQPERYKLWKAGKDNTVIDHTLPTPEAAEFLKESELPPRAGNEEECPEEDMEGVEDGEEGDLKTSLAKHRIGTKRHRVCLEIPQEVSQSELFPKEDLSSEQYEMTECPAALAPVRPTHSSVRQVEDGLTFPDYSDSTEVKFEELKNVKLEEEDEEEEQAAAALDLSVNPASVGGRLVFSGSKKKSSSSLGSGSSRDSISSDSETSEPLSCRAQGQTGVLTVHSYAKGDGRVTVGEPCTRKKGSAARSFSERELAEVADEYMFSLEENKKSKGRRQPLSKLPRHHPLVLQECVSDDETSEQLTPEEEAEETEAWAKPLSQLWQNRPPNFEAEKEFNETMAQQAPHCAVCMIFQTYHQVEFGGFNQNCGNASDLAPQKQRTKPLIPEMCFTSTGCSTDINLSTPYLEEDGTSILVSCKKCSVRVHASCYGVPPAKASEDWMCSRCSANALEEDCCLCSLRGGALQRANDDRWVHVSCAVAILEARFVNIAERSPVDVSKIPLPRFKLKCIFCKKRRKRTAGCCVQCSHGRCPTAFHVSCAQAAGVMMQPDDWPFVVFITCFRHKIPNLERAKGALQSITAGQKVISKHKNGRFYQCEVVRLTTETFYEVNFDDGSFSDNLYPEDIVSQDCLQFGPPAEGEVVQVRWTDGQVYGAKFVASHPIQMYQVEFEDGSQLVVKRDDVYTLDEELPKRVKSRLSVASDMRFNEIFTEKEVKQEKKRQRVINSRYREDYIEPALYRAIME
BAZ2B block – qHTS Assay for Inhibitors of BAZ2B. Bromodomain adjacent to zinc finger domain protein 2B (Homo sapiens), Q9UIF8. AlphaScreen BAZ2B-H3K14Ac peptide displacement. Potency, µM (highest dose often 114 µM), hits mostly inhibitors. actives 4.4% (n = 360,000); note: nearly all actives have a fitted effect of over 60% in size
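Complex of BAZ2B and biotin-H3K14Ac (50 nM apiece) forms over 30 min at RT, then faces library compounds up to 110 uM for another 30 min; AlphaScreen beads added, 20 min dark incubation, luminescence read.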
G9a inh – qHTS Assay for Inhibitors of Histone Lysine Methyltransferase G9a | Histone-lysine N-methyltransferase EHMT2 (Homo sapiens), Q96KQ7 | G9a H3K9 monomethylation, AlphaScreen, 2 h | Potency, µM (top dose mostly 102 µM), usual class: inhibitors | actives 8.8% (n = 350,000) | AID 504332, 2011; note: nearly all actives have a fitted effect of over 75% in size
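Chemiluminescent proximity detection of H3K9 monomethylation, read after 10 min bead incubation in the dark. Reaction: 20 nM G9a, 500 nM biotin-H3K9 peptide, 20 uM SAM cofactor, 2 h, room temperature, following 15 min enzyme-compound preincubation.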
Hits are given with their value; ! = a repeat was not active; [ ] = dose if it differs, or a comment. Rows were chosen to be rich in hits. Some 12% of all compounds tested hit in one or more screens of this group. Calls come from the whole dose curve; as a rule, active = well fitted curve in the direction sought with a large enough effect; inconclusive = small, poorly fitted or top-dose-only effect, or another doubt; inactive = no such curve, though single readings can be large; an effect the other way counts as inactive or inconclusive.

CC(=N\O)/C(CN(C)C)=N/O was read as HP1b chromo inh inactive, Sfp PPTase inh inactive, JMJD2A Tudor inh 79µM, BAZ2B block inactive and G9a inh inconclusive.
Screening CC(C)(C)C(=O)Nc1sc2c(c1C#N)CCC2 returned HP1b chromo inh inactive, L3MBTL1 inh inconclusive, Sfp PPTase inh inactive, JMJD2A Tudor inh inactive, BAZ2B block inactive and G9a inh inactive.
`CC(C)(C)C1=CC(=Nc2ccccc2N)C=C(C(C)(C)C)C1=O` gave HP1b chromo inh 4.47µM, L3MBTL1 inh inactive, Sfp PPTase inh inactive, JMJD2A Tudor inh 3.98µM, BAZ2B block inactive and G9a inh inactive.
COc1cccc(CNC(=O)[C@H](CCSC)NC(=O)N2CCn3c2nc2ccccc23)c1 was read as HP1b chromo inh inactive, Sfp PPTase inh inactive, JMJD2A Tudor inh inactive, BAZ2B block inconclusive and G9a inh 50.1µM.
For CCOc1ccc(CCNC(=O)c2cn(C)c3ccc(S(=O)(=O)N4CCCCCC4)cc3c2=O)cc1OCC the results were HP1b chromo inh inactive, JMJD2A Tudor inh inactive and G9a inh inactive.
For O=C(CCCN1C(=O)/C(=C\c2cccs2)SC1=S)Nc1cccc(C(=O)O)c1 the results were HP1b chromo inh inactive, Sfp PPTase inh inactive, JMJD2A Tudor inh inconclusive, BAZ2B block inactive and G9a inh inconclusive.
`Cn1nc([N+](=O)[O-])c(C(C#N)c2ccccn2)c(Cl)c1=O` (centres undefined) gave HP1b chromo inh inactive, L3MBTL1 inh inactive, Sfp PPTase inh inactive, JMJD2A Tudor inh inactive, BAZ2B block inactive and G9a inh 11.2µM.
`CC(Oc1ccc(Cl)cc1)C(=O)Nc1ccccc1N1CCOCC1` (centres undefined) gave HP1b chromo inh inactive, L3MBTL1 inh inactive and JMJD2A Tudor inh inactive.
CC(=O)C1=C(C)NC(SCC(=O)c2ccc(-c3ccccc3)cc2)=C(C#N)C1c1cccnc1 (centres undefined) was read as L3MBTL1 inh inactive, Sfp PPTase inh 22µM, BAZ2B block inactive and G9a inh 16µM.
Cc1ccc(C(=O)c2cn(Cc3ccc(Cl)cc3)c3nc(C)ccc3c2=O)cc1 was read as HP1b chromo inh inactive, L3MBTL1 inh inactive, JMJD2A Tudor inh inconclusive, BAZ2B block inactive and G9a inh inactive[12.7 µM].
CCS(=O)(=O)c1ccc2c(c1)N(S(=O)(=O)c1ccc(OC)cc1)CC(C(=O)O)O2 (centres undefined) was read as HP1b chromo inh inactive, L3MBTL1 inh inactive, Sfp PPTase inh inactive, JMJD2A Tudor inh inactive, BAZ2B block inactive and G9a inh inactive.
CCc1ccccc1NC(=O)c1nnn(Cc2ccc(Cl)cc2)c1N was read as HP1b chromo inh inactive, JMJD2A Tudor inh inactive, BAZ2B block inactive and G9a inh inactive.
`CCN1CCN(c2ccc(S(=O)(=O)N3CCOCC3)cc2NC(=O)COc2ccc(F)cc2Cl)CC1` gave HP1b chromo inh inactive, Sfp PPTase inh inactive, JMJD2A Tudor inh inactive and BAZ2B block inconclusive.
COCCOC(=O)/C(=C/c1ccc(OC(=O)c2ccccc2)cc1)C(C)=O was read as HP1b chromo inh inactive, L3MBTL1 inh inactive, Sfp PPTase inh inconclusive, JMJD2A Tudor inh inactive, BAZ2B block inactive and G9a inh 50µM.
CCOC(=O)c1ccc(CC(=O)c2oc3cc(O)ccc3c2C)o1 was read as HP1b chromo inh inactive, L3MBTL1 inh inactive, Sfp PPTase inh inconclusive, JMJD2A Tudor inh inconclusive, BAZ2B block inconclusive and G9a inh inconclusive.
Screening COc1ccccc1N1CCN(CC(O)COCCOc2ccc(Br)cc2)CC1 (centres undefined) returned HP1b chromo inh inactive, L3MBTL1 inh inactive, Sfp PPTase inh inactive, JMJD2A Tudor inh inconclusive, BAZ2B block inconclusive and G9a inh inactive.
`COc1ccc(OC)c(S(=O)(=O)N/N=C(/C)c2ccc3c(c2)OCO3)c1` gave HP1b chromo inh inactive, Sfp PPTase inh inactive, JMJD2A Tudor inh inactive, BAZ2B block inactive and G9a inh 32µM.
Screening CN(C)c1ccc(NC(=O)C(=O)C2C(=O)Nc3ccccc32)cc1 (centres undefined) returned HP1b chromo inh inactive, L3MBTL1 inh inactive, Sfp PPTase inh inactive, JMJD2A Tudor inh inactive, BAZ2B block inactive and G9a inh 56µM.
`O=C1c2ccccc2C(=O)c2c1ccc(O)c2O` gave HP1b chromo inh 7.1µM, Sfp PPTase inh inactive, JMJD2A Tudor inh 50µM and G9a inh inactive[2.33 µM].
Screening CC(C)c1ccc(O)c(NC(=S)NC(=O)c2cccnc2)c1 returned HP1b chromo inh inactive, L3MBTL1 inh inactive, Sfp PPTase inh inactive, JMJD2A Tudor inh inactive, BAZ2B block inactive and G9a inh inactive.
For Nc1nn(-c2ccccc2)c(N)c1N=Nc1ccccc1 the results were HP1b chromo inh inconclusive, L3MBTL1 inh inactive, Sfp PPTase inh inactive, JMJD2A Tudor inh inconclusive, BAZ2B block 39.8µM and G9a inh inconclusive.
Screening CCOC(=O)c1ccc(-n2c(CN3CCC(C(N)=O)CC3)nc3ccc([N+](=O)[O-])cc3c2=O)cc1 returned HP1b chromo inh inactive, L3MBTL1 inh inactive, Sfp PPTase inh 22.4µM, JMJD2A Tudor inh inactive and G9a inh inconclusive.
For CCN(CC)c1ccc(/C=C(/C#N)c2nc3ccc(C)cc3[nH]2)c(OC(C)C)c1 the results were HP1b chromo inh inactive, L3MBTL1 inh inactive, Sfp PPTase inh inactive, JMJD2A Tudor inh inactive, BAZ2B block inconclusive and G9a inh inactive[0.0925 µM].
`C[N+]12CCC(CC1)[C@@H](OC(=O)C(O)(c1ccccc1)c1ccccc1)C2` gave Sfp PPTase inh inactive and G9a inh inactive[21.5 µM].
For CCOC(=O)c1csc(N/N=C2\CCc3ccccc32)n1 the results were HP1b chromo inh inactive, Sfp PPTase inh inactive, JMJD2A Tudor inh inconclusive, BAZ2B block 44.7µM and G9a inh 28.2µM.
Screening O=C(O)c1nn(Cc2ncc(-c3cccc(Cl)c3)o2)c(=O)c2ccccc12 returned HP1b chromo inh inconclusive, Sfp PPTase inh inactive, JMJD2A Tudor inh inactive, BAZ2B block inactive and G9a inh 39.8µM.
CCc1ccc(NCc2cc3cc4c(cc3n(CC(=O)Nc3ccccc3C)c2=O)OCCO4)cc1 was read as HP1b chromo inh inactive, JMJD2A Tudor inh inactive, BAZ2B block inactive and G9a inh inconclusive.
